In PubChem BioAssay AID1159580 (chemical genetic matrix, 2015):
Several values for one entry are separate records, joined by “and”; a condition that tells them apart may be missing. Equal values may be shown once. In all, about 5,500 compounds went through this assay and about 2,000 (36%) were called active. About 18% were inconclusive and are not listed. Rule as the data show it: active = normalized growth mostly below about 0.91 (no sharp cut-off); inconclusive = no clear call, values can overlap the other calls; inactive = mostly above about 0.92. Some of the results follow.

Assay: chemical genetic growth profiling, strain panel (AID 1159580);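 also: tested at 20 µM; growth read once vehicle control cultures reached saturation at 30 °C; 1 = growth at the plate median or of vehicle wells; lower values mean less growth of the strain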
Conditions: S. cerevisiae deletion strains, growth OD

Measured: normalized growth

OCC(O)C(O)C(O)CO (stereo unspecified)
inactive: locus YAL021C, strain ccr4, stronger effect = lower value 1.01 | locus YAL026C, strain drs2, stronger effect = lower value 1.02 and 1.01 | locus YAL030W, strain snc1, stronger effect = lower value 1.03 and 0.992 | locus YBL061C, strain skt5, stronger effect = lower value 1.02 and 0.994 | locus YBR009C, strain hhf1, stronger effect = lower value 1.02 and 0.989 | locus YBR021W, strain FUR4, stronger effect = lower value 1.07 | locus YBR023C, strain chs3, stronger effect = lower value 1.03 and 0.999 | locus YBR171W, strain sec66, stronger effect = lower value 1.06 and 0.99 | locus YBR229C, strain ROT2, stronger effect = lower value 0.964 | locus YBR231C, strain swc5, stronger effect = lower value 1.03 and 0.994 | locus YBR279W, strain paf1, stronger effect = lower value 1.01 and 0.998 | locus YCL011C, strain gbp2, stronger effect = lower value 1.03 and 1.01 | locus YCL016C, strain dcc1, stronger effect = lower value 1.03 and 0.99 | locus YCL029C, strain bik1, stronger effect = lower value 0.985 | locus YCL061C, strain MRC1, stronger effect = lower value 1.03 | locus YCL069W, strain vba3, stronger effect = lower value 1.03 and 0.994 | locus YCR088W, strain abp1, stronger effect = lower value 1.02 and 0.991 | locus YDL005C, strain med2, stronger effect = lower value 1.03 and 0.984 | locus YDL035C, strain GPR1, stronger effect = lower value 1.04 | locus YDL040C, strain nat1, stronger effect = lower value 1.02 and 1 | locus YDL074C, strain BRE1, stronger effect = lower value 1.12 | locus YDL101C, strain DUN1, stronger effect = lower value 0.996 | locus YDL134C, strain PPH21, stronger effect = lower value 1.01 | locus YDL185W, strain tfp1, stronger effect = lower value 0.982 | locus YDL192W, strain arf1, stronger effect = lower value 1.02 | locus YDR001C, strain nth1, stronger effect = lower value 1.02 | locus YDR069C, strain doa4, stronger effect = lower value 1.02 and 0.976 | locus YDR101C, strain arx1, stronger effect = lower value 1.05 | locus YDR137W, strain rgp1, stronger effect = lower value 1.09 and 0.983 | locus YDR159W, strain sac3, stronger effect = lower value 1.03 and 1 | locus YDR162C, strain NBP2, stronger effect = lower value 0.971 | locus YDR195W, strain ref2 1.04 and 0.983 | locus YDR297W, strain sur2, stronger effect = lower value 1.02 and 1.01 | locus YDR318W, strain mcm21, stronger effect = lower value 0.992 | locus YDR334W, strain swr1, stronger effect = lower value 1.02 and 1 | locus YDR335W, strain msn5, stronger effect = lower value 1.02 and 0.999 | locus YDR388W, stronger effect = lower value 0.995 | locus YDR392W, strain spt3, stronger effect = lower value 1.02 and 0.998 | locus YDR502C, strain sam2, stronger effect = lower value 0.995 | locus YEL003W, strain gim4, stronger effect = lower value 1.03 and 1 | locus YEL037C, strain rad23, stronger effect = lower value 1.01 and 1 | locus YEL061C, strain CIN8 (second series), stronger effect = lower value 1.03 and 0.998 | locus YEL061C, strain CIN8, stronger effect = lower value 1.01 | locus YER015W, strain faa2, stronger effect = lower value 1.02 and 1 | locus YER016W, strain bim1, stronger effect = lower value 1.03 and 0.982 | locus YER110C, stronger effect = lower value 0.983 | locus YER111C, strain swi4, stronger effect = lower value 1.05 and 0.999 | locus YER155C, strain BEM2 (second series), stronger effect = lower value 1.05 and 0.987 | locus YER155C, strain BEM2, stronger effect = lower value 1 | locus YER167W, strain BCK2, stronger effect = lower value 1.01 | locus YFR010W, strain ubp6, stronger effect = lower value 1.02 and 1 | locus YGL078C, strain dbp3, stronger effect = lower value 1.01 | locus YGL086W, strain mad1, stronger effect = lower value 1.05 | locus YGL167C, strain pmr1, stronger effect = lower value 1.04 and 1 | locus YGL173C, strain kem1, stronger effect = lower value 1.03 and 0.996 | locus YGL227W, strain vid30, stronger effect = lower value 1.02 and 0.98 | locus YGL240W, strain doc1, stronger effect = lower value 1.03 and 1.01 | locus YGL248W, strain PDE1, stronger effect = lower value 0.999 | locus YGL253W, strain hxk2, stronger effect = lower value 1.02 and 1.01 | locus YGR135W, strain pre9, stronger effect = lower value 0.984 | locus YGR229C, strain SMI1, stronger effect = lower value 1.04 | locus YGR252W, strain gcn5, stronger effect = lower value 1.06 | locus YHR013C, strain ard1, stronger effect = lower value 1.04 and 0.994 | locus YHR027C, strain rpn1, stronger effect = lower value 1.03 and 0.991 | locus YHR030C, strain SLT2, stronger effect = lower value 1.03 and 1.02 | locus YHR079C, strain IRE1 (second series), stronger effect = lower value 0.994 | locus YHR079C, strain IRE1, stronger effect = lower value 1.02 and 1.05 | locus YHR094C, strain hxt1, stronger effect = lower value 0.982 | locus YHR129C, strain ARP1, stronger effect = lower value 1.02 | locus YHR142W, strain chs7, stronger effect = lower value 1.04 and 1.02 | locus YHR200W, strain rpn10, stronger effect = lower value 1 | locus YIL066C, strain RNR3, stronger effect = lower value 1.02 | locus YIL073C, strain SPO22, stronger effect = lower value 1.07 | locus YIL125W, strain kgd1, stronger effect = lower value 0.997 | locus YIR030C, strain dcg1, stronger effect = lower value 1 | locus YJL092W, strain hpr5, stronger effect = lower value 1.03 and 1 | locus YJL095W, strain BCK1 (second series), stronger effect = lower value 1.01 and 0.999 | locus YJL095W, strain BCK1, stronger effect = lower value 1.04 and 1.03 | locus YJL115W, strain asf1, stronger effect = lower value 1.04 and 0.983 | locus YJL129C, strain trk1, stronger effect = lower value 1.05 and 0.992 | locus YJL134W, strain LCB3, stronger effect = lower value 0.993 | locus YJL154C, strain vps35, stronger effect = lower value 1.02 and 0.991 | locus YJL164C, strain tpk1, stronger effect = lower value 1.03 and 0.996 | locus YJL166W, strain qcr8, stronger effect = lower value 1.03 and 1.01 | locus YJL168C, strain set2, stronger effect = lower value 0.998 | locus YJL187C, strain SWE1 (second series), stronger effect = lower value 0.995 | locus YJL187C, strain SWE1, stronger effect = lower value 1.04 and 0.996 | locus YJR043C, strain POL32, stronger effect = lower value 1.05 | locus YJR066W, strain TOR1, stronger effect = lower value 0.962 and 0.981 | locus YKL009W, strain mrt4, stronger effect = lower value 1.06 | locus YKL068W, stronger effect = lower value 0.987 | locus YKL085W, strain MDH1 (second series), stronger effect = lower value 1.01 | locus YKL085W, strain MDH1, stronger effect = lower value 1.01 | locus YKL160W, strain elf1, stronger effect = lower value 1.02 and 0.994 | locus YKL190W, strain CNB1, stronger effect = lower value 0.996 | locus YKR001C, strain vps1, stronger effect = lower value 1.02 | locus YKR026C, strain gcn3, stronger effect = lower value 1.03 and 0.989 | locus YKR091W, strain srl3, stronger effect = lower value 1.02 and 0.991 | locus YLL001W, strain dnm1, stronger effect = lower value 1.03 and 1 | locus YLL026W, stronger effect = lower value 1.03 and 0.991 | locus YLL041C, strain sdh2, stronger effect = lower value 1.02 and 0.993 | locus YLR027C, strain aat2, stronger effect = lower value 1.03 and 0.975 | locus YLR039C, strain RIC1, stronger effect = lower value 1.07 | locus YLR058C, strain SHM2, stronger effect = lower value 1 | locus YLR102C, strain apc9, stronger effect = lower value 0.992 | locus YLR113W, strain HOG1, stronger effect = lower value 1.02 and 1.06 | locus YLR221C, strain rsa3, stronger effect = lower value 1.03 and 0.996 | locus YLR258W, strain gsy2, stronger effect = lower value 1.01 and 1 | locus YLR262C, strain YPT6 (second series), stronger effect = lower value 1.05 and 1.02 | locus YLR262C, strain YPT6, stronger effect = lower value 1.02 | locus YLR268W, strain sec22, stronger effect = lower value 1.03 | locus YLR320W, strain mms22, stronger effect = lower value 1.03 and 1.01 | locus YLR330W, strain CHS5, stronger effect = lower value 1.01 | locus YLR342W, strain FKS1 (second series), stronger effect = lower value 1.16 | locus YLR342W, strain FKS1, stronger effect = lower value 1.03 and 0.995 | locus YLR357W, strain rsc2, stronger effect = lower value 1.06 and 0.993 | locus YLR370C, strain arc18, stronger effect = lower value 1.02 and 0.986 | locus YLR371W, strain rom2, stronger effect = lower value 1 | locus YLR384C, strain iki3, stronger effect = lower value 1.03 and 0.966 | locus YLR418C, strain cdc73, stronger effect = lower value 1.05 | locus YML016C, strain PPZ1, stronger effect = lower value 1 | locus YML032C, strain rad52, stronger effect = lower value 0.996 | locus YML120C, strain ndi1, stronger effect = lower value 1.03 and 1 | locus YML124C, strain tub3, stronger effect = lower value 0.99 | locus YMR058W, strain fet3, stronger effect = lower value 1.02 and 1 | locus YMR078C, strain ctf18, stronger effect = lower value 0.998 | locus YMR125W, strain sto1, stronger effect = lower value 1.02 and 1 | locus YMR129W, stronger effect = lower value 1.03 and 0.992 | locus YMR205C, strain PFK2, stronger effect = lower value 1.05 and 0.988 | locus YMR223W, strain ubp8, stronger effect = lower value 1 | locus YMR231W, strain pep5, stronger effect = lower value 1.01 | locus YMR263W, strain SAP30, stronger effect = lower value 1.01 | locus YMR307W, strain GAS1, stronger effect = lower value 1.2 | locus YNL067W, strain RPL9B, stronger effect = lower value 0.991 | locus YNL071W, strain lat1, stronger effect = lower value 1.02 and 1.01 | locus YNL128W, strain TEP1, stronger effect = lower value 1.02 | locus YNL183C, strain NPR1, stronger effect = lower value 0.969 and 0.984 | locus YNL209W, strain ssb2, stronger effect = lower value 1.01 and 0.988 | locus YNL233W, strain BNI4, stronger effect = lower value 1.02 | locus YNL248C, strain rpa49, stronger effect = lower value 1.03 and 1.02 | locus YNL250W, strain rad50, stronger effect = lower value 1 | locus YNL271C, strain bni1, stronger effect = lower value 1.01 | locus YNL298W, strain CLA4, stronger effect = lower value 1.02 | locus YNL307C, strain MCK1, stronger effect = lower value 0.997 | locus YNL322C, strain KRE1 (second series), stronger effect = lower value 1.03 and 0.99 | locus YNL322C, strain KRE1, stronger effect = lower value 1.01 | locus YNR049C, strain mso1, stronger effect = lower value 1.02 and 0.994 | locus YNR052C, strain pop2, stronger effect = lower value 1.01 | locus YOL012C, strain htz1 0.9 | locus YOL147C, strain pex11, stronger effect = lower value 0.994 | locus YOR001W, strain rrp6, stronger effect = lower value 1.01 and 0.998 | locus YOR061W, strain CKA2, stronger effect = lower value 0.989 | locus YOR069W, strain VPS5, stronger effect = lower value 1.01 | locus YOR070C, strain gyp1, stronger effect = lower value 1.01 and 0.994 | locus YOR080W, strain dia2, stronger effect = lower value 1.03 and 0.985 | locus YOR083W, strain WHI5, stronger effect = lower value 1.01 and 0.997 | locus YOR106W, strain vam3, stronger effect = lower value 1.05 and 0.998 | locus YOR136W, strain idh2, stronger effect = lower value 0.992 | locus YOR144C, strain elg1, stronger effect = lower value 0.989 | locus YOR184W, strain ser1, stronger effect = lower value 1 | locus YOR231W, strain MKK1, stronger effect = lower value 1.03 and 1.05 | locus YOR265W, strain rbl2, stronger effect = lower value 1.03 and 0.995 | locus YOR270C, strain vph1, stronger effect = lower value 1.09 and 1.04 | locus YOR290C, strain snf2, stronger effect = lower value 1.04 and 0.997 | locus YOR316C, strain cot1, stronger effect = lower value 0.989 | locus YPL051W, strain arl3, stronger effect = lower value 1.02 and 0.975 | locus YPL078C, strain atp4, stronger effect = lower value 1.02 and 0.992 | locus YPL106C, strain sse1, stronger effect = lower value 1.03 and 0.946 | locus YPL240C, strain hsp82, stronger effect = lower value 1.02 and 0.997 | locus YPL241C, strain CIN2, stronger effect = lower value 0.997 | locus YPL256C, strain CLN2, stronger effect = lower value 0.996 and 1.06 | locus YPR119W, strain clb2, stronger effect = lower value 1 | locus YPR141C, strain kar3, stronger effect = lower value 0.992 | locus YPR163C, strain tif3, stronger effect = lower value 0.995 | locus YPR167C, strain met16, stronger effect = lower value 1 | strain wtn01, stronger effect = lower value 1.04
